Experimental findings from PubChem BioAssay AID1259415 (National Center for Advancing Translational Sciences (NCATS), 2018) are described below.

About 18,000 (4.4%) of roughly 410,000 compounds were called active. Another 7% or so got no clear call; they are omitted. No stated cut-off is given here; in the data, active means activity change below about -60%; inconclusive means no clear call, values can overlap the other calls; inactive means above about -39%. Shown is part of a subset that was picked to be rich in actives.
On the % scale 0 is the no-effect control and ±100 the full control effect.

A short description of the test: qHTS Assay for inhibitors of the human cytomegalovirus (HCMV). As to conditions: HFF cells, HCMV-luciferase reporter, 72 h; at 57.5 µM; stronger effect = lower value. A digest of the protocol:
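Cell-based, HFFs, 1000 cells/well, 16 h 37C; cpds in DMSO + HCMV-luc, MOI 1 PFU/cell; 72 h 37C; OneGlo luminescence after 5 min RT; norm. to buffer vs Salinomycin 10uM.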
Consider `COc1ccc(NC(=O)N2CCCn3nc(C)cc32)cc1OC`, for which the activity change, negative = inhibition is 9.12% (inactive).
The result for `Cc1ccc(NC(=O)C(Cc2ccccc2)NS(=O)(=O)c2ccc3c(c2)oc(=O)n3C)cc1C` (stereo not drawn) reads 1.25% (inactive); that for `COc1ccc(N2CCN(S(=O)(=O)CCNC(=O)C(c3ccccc3)c3ccccc3)CC2)cc1`, 1.25% (inactive).
Regarding `O=C(C1CCC1)N1C[C@H]2[C@@H](c3ccccc31)[C@@H](CO)N2C(=O)c1ccccc1F`, the activity change, negative = inhibition is 27.8% (inactive).
The result for `COc1ccc(Nc2ncc(C(=O)Nc3cc(C)ccc3OC)c3ccccc23)cc1` reads -108% (active); that for `COc1ccc(NC(=O)Nc2cccc(-c3noc(C)n3)c2)cc1`, -15.1% (inactive).
On to `CC(C)NC(=O)N1CC(=O)N2[C@H](CO)[C@@H](c3ccc(Br)cc3)[C@H]2C1`, for which the activity change, negative = inhibition was 1.46% (inactive).
To `CC1CN(C(=O)N2CCC(C(=O)NCc3cccs3)CC2)c2ccccc2O1` (stereo not drawn) belongs 8.43% (inactive); to `CCCCCc1c(-c2ccc(OC)c(OC)c2)ncn1CCc1ccccc1OC`, -102% (active); to `Cc1cccc(Cn2c(CN3CCC(C(=O)NCc4ccccc4Cl)CC3)cc3ccccc32)c1`, -4.28% (inactive).
The result for `Cc1ccc(Cl)cc1NC(=O)C(C)n1nnc2sc(-c3ccccc3)cc2c1=O` (stereo not drawn) reads 17.8% (inactive); that for `CC(C)(C)c1ccc(C(=O)Nc2ccc3c(c2)CCCN3C(=O)c2cccs2)cc1`, -80.2% (active).
The result for `Cc1ccc(N2C(=O)C3C4C=CC(CC4)C3C2=O)cc1Cl` (stereo not drawn) reads 2.41% (inactive).
Turning to `Cc1ccc(-c2nc(S(=O)(=O)c3ccc(C)cc3)c(N3CCCCCC3)o2)cc1`, the activity change, negative = inhibition is -3.36% (inactive).
To `CC(=O)N/C(=N/c1nc(C)cc(C)n1)Nc1ccc(F)cc1F` belongs -32.1% (inactive).
Consider `CCCOc1cccc(C(=O)Nc2cccc(NC(=O)c3ccc(C(C)(C)C)cc3)c2)c1`, for which the activity change, negative = inhibition is 50.3% (inactive).
For the molecule `O=C(CCn1c(=O)c2ccccc2n(Cc2ccc(Cl)cc2)c1=O)NCc1ccc2c(c1)OCO2`, the activity change, negative = inhibition is 10.1% (inactive).
The result for `Cc1ccc(NC(=O)N2CCC(c3nc4c(nnn4Cc4c(F)cccc4Cl)c(=O)[nH]3)CC2)cc1` reads -65.5% (active).
As to `CCC(=O)N1CCc2cc(Br)cc(S(=O)(=O)CCC(=O)NCc3ccccc3OC)c21`, the activity change, negative = inhibition was -3.98% (inactive).
The result for `CCCCn1c(CNC(=O)C23CC4CC(CC(C4)C2)C3)nnc1SCC(=O)Nc1ccc(C)cc1` reads 13.3% (inactive); that for `O=C(CCCn1c(=O)c2cccn2c2cccnc21)NCc1ccc(F)cc1`, -18% (inactive); that for `CC(=O)N1CCN(c2ccc(NCc3ccc(C(C)C)cc3)cc2)CC1`, -36.3% (inactive).
As for `Cn1cc(C(=O)NCc2ccccc2F)cn1`, the activity change, negative = inhibition was 3.61% (inactive).
To `Cc1ccc(CN2CCC(CNC(=O)c3cnn(-c4ccccc4Cl)c3C3CCN(C(=O)OC(C)(C)C)CC3)CC2)cc1` belongs -65.8% (active); to `O=C(Nc1ccc(F)cc1)Nc1nnc([C@H]2C[C@H](O)[C@@H](CO)O2)s1`, 30.2% (inactive).
For the molecule `Cc1nc(-c2ccc([N+](=O)[O-])cc2)c(-c2ccccc2)o1`, the activity change, negative = inhibition was -90.1% (active).
The result for `CCCCCCn1nnc2sc(-c3ccccc3)cc2c1=O` reads 15.8% (inactive); that for `CSc1nc(-c2ccc(F)cc2)nc2c1Cc1c(CO)cnc(C)c1O2`, 4.76% (inactive); that for `COc1cc(OC)cc(-c2c(C#Cc3ccsc3)c3cc(-c4ccc(SC)cc4)ccc3n2C)c1`, -6.32% (inactive).
To `Cc1ccc(C(C(=O)NCC2CCCO2)N(C(=O)c2snc(C(N)=O)c2N)c2ccc(C(C)C)cc2)o1` (stereo not drawn) belongs -9.39% (inactive); to `O=C(NCc1ccccc1)C(=O)NCC(c1ccco1)S(=O)(=O)c1ccc(Cl)cc1` (stereo not drawn), -24.1% (inactive); to `Cc1cccc(N=C2SC(C)CN2C(=O)CN2C(=O)NC3(CCCC3)C2=O)c1` (stereo not drawn), 0.641% (inactive).
To `CCCOc1ccc(N2CC(C(=O)Nc3ccccn3)CC2=O)cc1` (stereo not drawn) belongs 6.17% (inactive).
Consider `CCC(C)NCCOCCOc1ccc(Br)cc1C` (stereo not drawn), for which the activity change, negative = inhibition was -37.4% (inactive).
To `COc1cc2[nH]c(=S)n(CCN3CCCCC3C)c(=O)c2cc1OC` (stereo not drawn) belongs -75.7% (active); to `Cc1[nH]c2ccccc2c1[N+](=O)[O-]`, 6.63% (inactive); to `COc1ccc(S(=O)(=O)N/N=C\c2ccc(OC)c(COc3ccc(C)cc3[N+](=O)[O-])c2)cc1`, 12.7% (inactive).
To `C[C@@H]1NS(=O)(=O)c2cc(Cl)ccc2O[C@@H]1c1ccccc1` belongs -16.5% (inactive); to `CC1(C)OC(=O)C2=C(C[C@@H](C3CC3)O[C@H]2c2ccc(Cl)cc2)O1`, -11.9% (inactive).
The result for `CN(Cc1cccnc1)C(=O)c1cc(COc2ccc3ncccc3c2)on1` reads -81.6% (active); that for `Cc1ccc(-n2cnc3cc(C(=O)NCCC4=CCCCC4)ccc32)cc1Cl`, -19.6% (inactive).
For `CC1=Nc2cc(C(=O)N3CCC(C)CC3)ccc2Sc2ccc(Cl)cc21`, the activity change, negative = inhibition was -34.1% (inactive).
With `Cc1nc(Nc2ccc(S(=O)(=O)N3CCCC3)cc2)c2nnn(Cc3ccccc3)c2n1`, the activity change, negative = inhibition is -1% (inactive).
For the molecule `CCc1nc2cccnc2n1-c1ccc(C(=O)O)cc1`, the activity change, negative = inhibition was -6.51% (inactive).
For `COc1ccc(-c2nc3nc(C)cc(C)n3c2Nc2c(C)cccc2C)cc1`, the activity change, negative = inhibition was -8% (inactive).
As to `CC1CN(C(=O)c2cc(COc3c(F)cccc3F)on2)CCN1C` (stereo not drawn), the activity change, negative = inhibition was 3.63% (inactive).
To `CCC(=O)N1CCc2cc(S(=O)(=O)NC(C(=O)NCCc3ccc(C)cc3)C(C)C)ccc21` (stereo not drawn) belongs 12.8% (inactive); to `COc1cc(C2C(C(=O)Nc3ccc(F)cc3)=C(C)Nc3nc(CCCO)nn32)cc(OC)c1OC` (stereo not drawn), 8.48% (inactive); to `O=C(c1[nH]ncc1-c1ccc(Cl)cc1)C1CO1` (stereo not drawn), -78.7% (active).
As for `CN(C)Cc1c(O)ccc2c(=O)c(-c3ccccc3Cl)coc12`, the activity change, negative = inhibition was 14.6% (inactive).
The result for `COc1ccc2c(c1)c(N1CCCC1=O)c(C(=O)Nc1ccc(OC)c(Cl)c1)n2C` reads -18.9% (inactive).
Take `O=C(O)c1cc(S(=O)(=O)N(Cc2ccccc2)c2ccccc2)ccc1Cl`: the activity change, negative = inhibition was -27.4% (inactive).
As to `CCOc1cccc2sc(N3CCN(C(=O)C4CC4)CC3)nc12`, the activity change, negative = inhibition is -12.2% (inactive).
The result for `O=C(Nc1nnc([C@H]2C[C@H](O)[C@@H](CO)O2)s1)c1cccc(Cl)c1` reads 40.2% (inactive); that for `O=C(NCCCN1CCCC1=O)c1cccc(S(=O)(=O)NCc2ccccc2)c1`, 0.765% (inactive); that for `COc1ccc(Cn2c(=O)c3oc4ccccc4c3n(CC(=O)Nc3ccc(F)cc3F)c2=O)cc1`, 6.84% (inactive).
To `COc1cccc(CNS(=O)(=O)c2ccc3c(c2)N(C(C)=O)CCS3)c1` belongs -73.4% (active); to `CCCC(=O)Nc1cc2nn(-c3ccccc3)nc2cc1C`, 123% (inactive).
